From PubChem
AI-2 QS modul: Vibrio harveyi AI-2 quorum sensing modulators, primary screen, JMH597 strain, luminescence/OD600 ratio; Vibrio harveyi JMH597 AI-2 luminescence/OD600 ratio, 9 h; hits give low values; strain lacks LuxN and CqsS sensors; 0 = neutral-control median; actives 0.4% (n = 300,000); AID 2094, 2009; activity change, % at 7.5 µM; in the data active means activity change below about -75%, passing the limit was not always enough; inconclusive means no clear call, values can overlap the other calls;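 further: luminescence divided by OD600 gain over 9 h not by final OD600 alone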
ALR inh: inhibitors of human ALR sulfhydryl oxidase, primary screen, biochemical, H2O2 detection, HRP-luminol luminescence, single point | purified ALR, DTT oxidation | inhibition, % (no concentration beside the values) | actives 3.8% (n = 290,000) | AID 485317, 2010;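 active means mean replicate inhibition above about 79%, with every replicate also reaching it, limit read from the data; inconclusive means only one of the two criteria met; inactive means mean below limit and not every replicate reaching it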
CHT allo act: CHT positive allosteric modulators, primary screen, cell-based, membrane potential dye, choline EC20. High affinity choline transporter 1 (Homo sapiens), Q9GZV3. CHT-expressing cells; hits give high values; LV-AA mutant CHT in HEK293 cells. B-score at 10 µM. actives 0.49% (n = 310,000). AID 488977, 2010;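 active means initial fluorescence not abnormally high and integrated response B-score, plate-corrected, over 3 SD above library mean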
CHT block: inhibitors of human choline transporter CHT; B-score at 10 µM; AID 488975, 2010; CHT-expressing cells, membrane potential dye, choline response; hits give low values; High affinity choline transporter 1 (Homo sapiens), Q9GZV3; actives 0.86% (n = 310,000);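 active means B-score over 3 SD under the library average, and starting fluorescence ratio not unusually high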;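 further: choline stimulus applied at its EC90 after an EC20 pre-addition; B-score computed on integrated fluorescence ratio after choline addition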
PREPL inhibitor: PREPL enzyme inhibitors, primary screen, biochemical, fluorescence polarization | inhibition, % at 5.96 µM | actives 0.68% (n = 320,000) | Prolyl endopeptidase-like (Homo sapiens), Q4J6C6 | recombinant PREPL, fluorescence polarization activity-based probe | AID 2751, 2010; in the data active means inhibition above about 43%;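 further: 0% = enzyme with DMSO and 100% = wells lacking enzyme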
Target sequence (Q4J6C6 whole entry, looked up): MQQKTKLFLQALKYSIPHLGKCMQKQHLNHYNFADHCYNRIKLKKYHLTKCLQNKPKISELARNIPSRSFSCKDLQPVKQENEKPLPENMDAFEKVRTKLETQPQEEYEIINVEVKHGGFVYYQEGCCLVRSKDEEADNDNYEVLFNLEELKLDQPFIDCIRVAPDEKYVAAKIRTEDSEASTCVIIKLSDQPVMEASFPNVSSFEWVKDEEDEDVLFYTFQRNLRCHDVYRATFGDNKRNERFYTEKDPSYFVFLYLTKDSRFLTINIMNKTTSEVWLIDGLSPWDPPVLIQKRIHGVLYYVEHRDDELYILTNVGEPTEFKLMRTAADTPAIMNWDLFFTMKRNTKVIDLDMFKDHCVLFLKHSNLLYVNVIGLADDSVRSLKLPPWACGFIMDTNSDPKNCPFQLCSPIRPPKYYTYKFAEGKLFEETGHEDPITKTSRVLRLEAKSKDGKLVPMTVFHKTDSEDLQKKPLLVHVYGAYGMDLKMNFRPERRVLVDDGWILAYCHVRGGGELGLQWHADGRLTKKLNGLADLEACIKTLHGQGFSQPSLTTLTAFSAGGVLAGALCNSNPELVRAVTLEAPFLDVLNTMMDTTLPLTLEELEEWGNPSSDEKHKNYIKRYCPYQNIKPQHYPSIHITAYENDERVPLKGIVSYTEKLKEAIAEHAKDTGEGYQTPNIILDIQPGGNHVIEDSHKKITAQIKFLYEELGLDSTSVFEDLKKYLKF
Starred values were filed as active, the others as inactive; i = inactive; ? = inconclusive; / = no result shown. A selection: hits, their analogues and other compounds. The true share with any hit is near 5%.

SMILES	AI-2 QS modul	ALR inh	CHT allo act	CHT block	PREPL inhibitor
CC1=NC(C)(C)Cc2c(C)cccc21	14	-1	i	i	2
Cc1ccccc1S(=O)(=O)NC1OC(=O)C(Cl)=C1Cl (centres undefined)	13	14	i	i	-4
CN1CCN(CCCNC(=O)Cn2ncc3c4ccccc4n(C)c3c2=O)CC1	10	-11	i	i	0
N#CCCn1cc(CNC2CCC(O)CC2)c2ccccc21 (centres undefined)	/	2	i	i	18
Cc1ccc2oc(=O)c(/C=C(\O)c3ccccc3)nc2c1	8	98*	i	i	22
CCOc1ccc(N(CC(=O)NCCc2ccc(Cl)cc2)S(=O)(=O)c2c(C)[nH]c(=O)[nH]c2=O)cc1	7	-7	i	i	11
C=CC(=O)NCC1OCCc2ccccc21 (centres undefined)	16	-18	i	i	0
Nc1ccc2nc(CCc3ccccc3)[nH]c2c1	26	99*	i	i	39
CC1N(C)c2cc(NC(=O)c3ccco3)ccc2C1(C)C (centres undefined)	8	98*	i	i	-226
CCC1(c2ccccc2)NC(=S)N(c2ccc(C)c(C)c2)N1 (centres undefined)	6	/	i	i	8
Oc1ccc(/C=N/NC(=S)NC2CC3CCC2C3)cc1 (centres undefined)	22	99*	i	i	2
CN(C)CCN1C(=O)c2ccccc2C1=O	/	-1	/	/	1
CCN(CC(=O)NCc1ccc(Cl)cc1)C(=O)c1ccc(C#N)cc1	20	-14	i	i	-4
CNC(=O)c1c(NC(=O)c2ccc(N3C(=O)CCC3=O)cc2)sc2c1CCCC2	41	97*	i	i	-8
Cc1c(CCOC(=O)CC23CC4CC(CC(C)(C4)C2)C3)sc[n+]1CC(=O)c1ccccc1	22	14	i	i	26
CCCCNC(=O)c1onc(CSc2cccc(Cl)c2)c1C(=O)O	1	59	i	i	-3
COc1ccc(CCNC2CC(=O)N(C3CCCCC3)C2=O)cc1OC (centres undefined)	5	1	i	i	-5
CCCNC(=O)C(=O)N/N=C/c1cccs1	30	-3	i	i	0
CC(C)OC(=O)C1C(=O)CC(C)(O)C(C(=O)OC(C)C)C1c1ccccc1 (centres undefined)	17	-9	i	i	6
CCOc1ccc(-c2csc(NNC3=NCCCCC3)n2)cc1	8	99*	i	i	17
O=C(O)/C(=C\c1ccco1)NC(=O)c1ccccc1	0	97*	i	i	-2
Cc1ccc2nc(SCC(=O)Nc3cccc(F)c3)nc(=O)n2c1	36	/	i	i	14
CCOC(=O)N1CCC(NC(=O)CS(=O)Cc2nc(-c3ccc(C)cc3)oc2C)CC1 (centres undefined)	3	99*	i	i	2
CCOc1cccc2cc(-c3csc(NC(=O)CCC(=O)NCCCN4CCC(C)CC4)n3)c(=O)oc12	10	99*	i	i	2
CCN1C(=NCCN2CCOCC2)N[C@@H](c2ccccc2)C(C(=O)OC)=C1C	11	1	i	i	10
SMILES	AI-2 QS modul	ALR inh	CHT allo act	CHT block	PREPL inhibitor
Cc1ccc(Oc2coc3cc(O)ccc3c2=O)cc1	-94*	-5	i	i	-10
O=C(NN=Cc1cc(Br)c(O)c(Br)c1)c1ccccc1NS(=O)(=O)c1cccs1	/	89*	/	/	17
Cc1scc(C(=O)N2CCN(c3ccc(Cl)cc3)CC2)c1C	14	22	i	i	27
Nn1c(SCC(=O)Nc2nc3ccccc3s2)nncc1=O	26	98*	i	i	-10
O=Cc1c(N2CCCCC2)nc2ccccn2c1=O	4	-2	i	i	14
COc1cc([N+](=O)[O-])cc(/C=C2/SC(=S)N(Cc3ccccc3)C2=O)c1O	6	97*	i	-5.8*	-71
Cc1nnc(SCC(=O)Nc2ccc(F)cc2)n(N)c1=O	-6	-30	i	i	8
Cc1ccc2nc(C)cc(N/N=C/c3ccccc3O)c2c1	1	99*	i	i	15
CCOc1ccc(CCNC(=O)CS(=O)Cc2nc(-c3ccccc3C)oc2C)cc1OCC (centres undefined)	35	99*	i	i	24
Cc1ccc(-n2nc3c(=O)n(C(C)C(=O)NCCc4cccs4)nc(C)c3c2C)cc1 (centres undefined)	9	/	i	-5.5*	14
O=C(NCCCN1CCOCC1)C1CCN(S(=O)(=O)c2cccc(Cl)c2Cl)CC1	11	-2	i	i	-8
O=C(COc1cccc2cccnc12)N/N=C/c1ccc(O)cc1	-3	99*	i	i	4
C#CCOCCOCCOCCNc1nc(N2CCN(C(=O)[C@H]([C@@H](C)CC)n3cc([C@@H](N)CC(C)C)nn3)CC2)nc(N2CCN(C(=O)[C@H](Cc3cc4ccccc4[nH]3)n3cc([C@@H](N)Cc4ccc(O)cc4)nn3)CC2)n1	31	-8	i	i	43
O=C(CCN1CCCCO1)N1CCCC(N2CCN(c3ccc(F)cc3)CC2)C1 (centres undefined)	4	97*	i	i	20
C/C(=N\NC(=O)c1ccc(N/N=C(\C)c2ccc(O)cc2)cc1)c1ccc(O)cc1	23	/	i	i	30
CCOc1ccc(CNc2ccc3c(c2)nc(C)n3C)cc1	/	96*	i	i	9
CCn1c(SCC(=O)Nc2nccs2)nnc1C1CC1	16	1	i	i	7
CCOc1cccc2cc(-c3csc(NC(=O)CCC(=O)NCCN4CCCCC4C)n3)c(=O)oc12 (centres undefined)	16	99*	i	i	4
Nc1ccc(Cl)cc1/C(=N/O)c1ccccc1	8	97*	i	i	-7
CCCCNc1c(C(=O)OCC)c(C)nc2c1cnn2CC	26	3	i	i	4
CC(=O)c1cccc(NC(=S)NC(=O)CC(C)C)c1	-2	6	i	i	2
Oc1ccc(/C=N/N=C/c2ccc(O)cc2)cc1	23	96*	i	i	14
CCOc1ccc(NC(=O)Cc2ccc(S(=O)(=O)N3CCOCC3)s2)cc1OCC	23	-15	i	i	1
Cc1cc(=O)n(-c2ccc(O)cc2)[nH]1	-6	99*	i	i	19
Cc1ccccc1S(=O)(=O)NC1OC(=O)C(Oc2ccccc2)=C1Br (centres undefined)	18	95*	i	i	-10
Cc1nn(-c2ccccc2)c(C)c1/C=N/n1cnnc1	4	/	i	i	10
